Laboratory results reported in PubChem BioAssay.
Activity calls are given as the source filed them. Unless noted, no stated cut-off is given here; in the data, active means inhibition above about 80%; inactive means the rest.

Key:
[1] = growth inhibition, single agent or in combination, cell-based, chromothripsis tumors, cisplatin or BGB combos (AID 1671449); conditions: LFS_MB_P medulloblastoma cells;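 further: cells exposed for 96 hours; 0% = vehicle DMSO and 100% = killing by high DMSO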
[2] = growth inhibition, single agent and combos, cell-based, chromothripsis tumors, cisplatin or BGB combos (AID 1671450); conditions: HDN33 neuroblastoma cells, stronger effect = higher value;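 further: cells exposed to compound for four days; 0% = vehicle DMSO and 100% = cell killing by high DMSO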
[3] = growth inhibition, single agents and combos, ICB984, cell-based, cisplatin or BGB combos, synergistic combos for chromothripsis tumors (AID 1671451; call rule not given here;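 further: cells exposed for 96 hours before readout; 0% = vehicle DMSO and 100% = killing by high DMSO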); conditions: ICB984 medulloblastoma cells, drug combinations, stronger effect = higher value
[4] = growth inhibition, single agents and combos, LFS_MB_1R, cell-based, cisplatin or BGB combos, synergistic combos for chromothripsis tumors (AID 1671452); conditions: LFS_MB_1R medulloblastoma cells, stronger effect = higher value;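 further: cells exposed for 96 hours before readout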
[5] = growth inhibition, single agents and combos, HTB85, cell-based, BGB or cisplatin IC20 combos, synergistic combos for chromothripsis tumors (AID 1671453); conditions: HTB85 osteosarcoma cells, drug combinations, stronger effect = higher value;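 further: cells exposed for 96 hours before readout; 0% = vehicle DMSO and 100% = high DMSO killing control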
[6] = growth inhibition, single agents and combos, CRL2098, cell-based, BGB or cisplatin IC20 combos, synergistic combos for chromothripsis tumors (AID 1671454); conditions: CRL2098 osteosarcoma cells, drug combinations, stronger effect = higher value;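 further: cells exposed for 96 h before readout; 0% = vehicle DMSO and 100% = killing by high DMSO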
[7] = growth inhibition, single agents and combos, HD-MB03, cell-based, BGB or cisplatin IC20 combos, synergistic combos for chromothripsis tumors (AID 1671455; in the data active means inhibition above about 83%;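 further: 0% = vehicle DMSO and 100% = high DMSO as cytotoxic control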); conditions: HD-MB03 medulloblastoma cells, stronger effect = higher value
[8] = growth inhibition, single agents and combos, UWB1.289, cell-based, BGB or cisplatin combos, synergistic combos for chromothripsis tumors (AID 1671456); conditions: UWB1.289 ovarian carcinoma cells, stronger effect = higher value;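 further: cells exposed to compound for four days; 0% = vehicle DMSO and 100% = killing by high DMSO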
[9] = growth inhibition, single agents and combos, LFS_MB_2R, cell-based, cisplatin combos, synergistic combos for chromothripsis tumors (AID 1671457); conditions: LFS_MB_2R medulloblastoma cells, stronger effect = higher value;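 further: cells exposed to compound for four days before readout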
[10] = growth inhibition, MDA-MB-436, cell-based, BGB or cisplatin combos, synergistic combos for chromothripsis tumors (AID 1671458; call rule not given here;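 further: cells exposed for 96 hours; 0% = vehicle DMSO and 100% = killing by high DMSO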); conditions: MDA-MB-436 breast carcinoma growth inhibition, drug combinations, stronger effect = higher value
[11] = UWB1.289_BRCA1 ovarian cancer growth, cell-based, BGB or cisplatin combinations (AID 1671459); conditions: UWB1.289 BRCA1 ovarian carcinoma, drug combinations, stronger effect = higher value
[12] = drug combination toxicity in non-malignant astrocytes – cell-based, BGB or cisplatin IC20 combos, cytotoxicity control for chromothriptic childhood tumor combination screen (AID 1671460); conditions: Human astrocytes, viability inhibition, drug combinations, at 0.5 µM, stronger effect = higher value;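 further: cells exposed to compounds for 96 hours before viability readout; 0% = vehicle and 100% = killing control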
[13] = BT084 cell growth, single and combined drugs, ICGC_MB145, cisplatin and BGB IC40 combos (AID 1671461); conditions: BT084 medulloblastoma cells, drug combinations, stronger effect = higher value;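 further: cells exposed to drugs for 96 hours; 0% = vehicle DMSO and 100% = high DMSO full killing control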
[14] = RCMB18 cell growth, single agent and combined, cisplatin and BGB IC40 combos (AID 1671462); conditions: RCMB18 medulloblastoma cells, stronger effect = higher value;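 further: cells exposed to compound for four days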
[15] = CRL1545 cell growth, single agent and combined, cisplatin and BGB IC20 combos (AID 1671464); conditions: CRL1545 osteosarcoma cells, stronger effect = higher value;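 further: cells exposed to compound for 96 hours before readout; 0% = vehicle DMSO and 100% = high DMSO killing control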
[16] = at 0.5 µM, stronger effect = higher value
[17] = measured here: combination with BGB IC20, at 0.005 µM
[18] = measured here: combination with BGB IC40, at 0.005 µM
[19] = measured here: combination with BGB IC40, at 0.05 µM
[20] = measured here: combination with cisplatin, at 0.5 µM, stronger effect = higher value
[21] = measured here: combination with cisplatin, at 5 µM, stronger effect = higher value
[22] = measured here: with BGB IC20 combination, at 0.5 µM
[23] = measured here: with cisplatin IC20 combination, at 0.5 µM
[24] = measured here: 5 uM single agent, at 5 µM
[25] = measured here: combination with cisplatin, at 0.5 µM
[26] = measured here: combination with cisplatin, at 5 µM
[27] = measured here: with BGB IC20, at 0.5 µM
[28] = measured here: with BGB IC20, at 5 µM
[29] = measured here: with cisplatin IC20, at 0.5 µM
[30] = measured here: with cisplatin IC20, at 5 µM
[31] = measured here: combination with BGB at IC20, at 0.5 µM
[32] = measured here: combination with cisplatin at IC20, at 0.5 µM
[33] = measured here: combo with BGB at IC20, at 0.5 µM
[34] = measured here: combo with cisplatin at IC20, at 0.5 µM
[35] = measured here: inhibition with BGB combination, at 0.05 µM
[36] = measured here: inhibition with cisplatin combination, at 0.05 µM
[37] = measured here: BGB combination, at 0.5 µM
[38] = measured here: BGB combination, at 5 µM
[39] = measured here: cisplatin combination, at 0.5 µM
[40] = measured here: cisplatin combination, at 5 µM
[41] = BGB combination, concentration series, at 5 µM
[42] = cisplatin combination, concentration series, at 5 µM
[43] = measured here: combo with BGB IC20
[44] = measured here: combo with cisplatin IC20
[45] = cisplatin combination, at 0.5 µM
[46] = measured here: BGB IC40 combination 0.05 uM, at 0.05 µM

C=C1C(=O)O[C@@H]2C=C(C)CCC=C(C)CC[C@@H]12
inhibition [1, 16]: -19.3% (inactive) | inhibition [1, 17]: -3.36% | inhibition [1, 18]: -13.6% | inhibition [1, 19]: 7.16% | inhibition [1, 20]: -51.8% | inhibition [1, 21]: 114% | inhibition ([2]; BGB combo, at 5 µM): 5.76% | inhibition ([2]; at 0.5 µM): -17.6% (inactive) | inhibition ([2]; cisplatin combo, at 5 µM): 29.9% | inhibition [2, 22]: -23.4% | inhibition [2, 23]: -29.2% | inhibition ([2]; single agent, at 5 µM): 38.5% | inhibition ([3]; BGB IC20 combo, at 0.005 µM): 4.25% | inhibition ([3]; BGB IC40 combo, at 0.005 µM): -33% | inhibition ([3]; BGB IC40 combo, at 0.05 µM): 53.7% | inhibition ([3]; at 0.5 µM): -17.1% (inactive) | inhibition ([3]; cisplatin combo, at 0.05 µM): 51.9% | inhibition ([3]; cisplatin combo, at 0.5 µM): -18% | inhibition ([3]; cisplatin combo, at 5 µM): -19.3% | inhibition [3, 24]: -11.6% | inhibition ([4]; at 0.5 µM): -31.9% (inactive) | inhibition [4, 19]: -18.3% | inhibition [4, 25]: -29.4% | inhibition [4, 26]: 98.6% | inhibition ([5]; at 0.5 µM): -6.12% (inactive) | inhibition [5, 27]: -12.5% | inhibition [5, 28]: 51.6% | inhibition [5, 29]: -4.05% | inhibition [5, 30]: 62.5% | inhibition ([5]; single agent, at 5 µM): 66.5% | inhibition ([6]; at 0.5 µM): -64.3% (inactive) | inhibition [6, 31]: -14.4% | inhibition [6, 32]: -90.7% | inhibition ([7]; at 0.5 µM): -8.56% (inactive) | inhibition [7, 33]: 5.57% | inhibition [7, 34]: -16.5% | inhibition ([8]; at 0.5 µM): -5.91% (inactive) | inhibition [8, 35]: -14.1% | inhibition [8, 36]: -20.4% | inhibition ([9]; at 0.5 µM): -23.7% (inactive) | inhibition [9, 25]: -29.5% | inhibition [9, 26]: 43.1% | inhibition ([10]; at 0.5 µM): -0.98% (inactive) | inhibition [10, 37]: 1.65% | inhibition [10, 38]: 39.9% | inhibition [10, 39]: -3.72% | inhibition [10, 40]: 56.7% | inhibition [11, 41]: 44.1% | inhibition ([11]; at 0.5 µM): -3.8% (inactive) | inhibition [11, 42]: 48.6% | inhibition [12]: 3.62% (inactive) | inhibition [12, 43]: 4.43% | inhibition [12, 44]: 0.413% | inhibition ([13]; at 0.5 µM): -5.97% (inactive) | inhibition [13, 45]: -9.26% | inhibition ([13]; cisplatin combination, at 5 µM): 48.9% | inhibition [13, 46]: -2.12% | inhibition ([13]; single agent, at 5 µM): 20.7% | inhibition ([14]; at 0.5 µM): 9.79% (inactive) | inhibition ([14]; cisplatin combo, at 5 µM): 75.6% | inhibition ([14]; measured here: BGB IC40 combination, at 0.05 µM): 6.86% | inhibition [14, 25]: 15.7% | inhibition ([14]; single agent, at 5 µM): 33.4% | inhibition ([15]; at 0.5 µM): 8.87% (inactive) | inhibition [15, 22]: -16.3% | inhibition [15, 23]: 21.4% | inhibition ([15]; single agent, at 0.05 µM): 18.3% | inhibition ([15]; single agent, at 5 µM): 72.3%

Nc1nc(NC2CC2)cc(-c2cccc(Cl)c2Cl)n1
inhibition [1, 16]: -24.4% (inactive) | inhibition [1, 17]: 6.42% | inhibition [1, 18]: -13.3% | inhibition [1, 19]: -3.68% | inhibition [1, 20]: -27.2% | inhibition [1, 21]: -1.92% | inhibition ([2]; BGB combo, at 5 µM): 4.24% | inhibition ([2]; at 0.5 µM): -22.2% (inactive) | inhibition ([2]; cisplatin combo, at 5 µM): -25.5% | inhibition [2, 22]: -14.4% | inhibition [2, 23]: -33.4% | inhibition ([2]; single agent, at 5 µM): 1.5% | inhibition ([3]; BGB IC20 combo, at 0.005 µM): -16.3% | inhibition ([3]; BGB IC40 combo, at 0.005 µM): -42.9% | inhibition ([3]; BGB IC40 combo, at 0.05 µM): -23.9% | inhibition ([3]; at 0.5 µM): -15.4% (inactive) | inhibition ([3]; cisplatin combo, at 0.05 µM): -28.8% | inhibition ([3]; cisplatin combo, at 0.5 µM): -25.9% | inhibition ([3]; cisplatin combo, at 5 µM): -24% | inhibition [3, 24]: -4.67% | inhibition ([4]; at 0.5 µM): -47.5% (inactive) | inhibition [4, 19]: -29.4% | inhibition [4, 25]: -115% | inhibition [4, 26]: -60.1% | inhibition ([5]; at 0.5 µM): -20.9% (inactive) | inhibition [5, 27]: -3.53% | inhibition [5, 28]: -8.44% | inhibition [5, 29]: -38.1% | inhibition [5, 30]: -21.3% | inhibition ([5]; single agent, at 5 µM): 3.83% | inhibition ([6]; at 0.5 µM): -50% (inactive) | inhibition [6, 31]: -42.1% | inhibition [6, 32]: -36.5% | inhibition ([7]; at 0.5 µM): -12.4% (inactive) | inhibition [7, 33]: -17% | inhibition [7, 34]: -8.02% | inhibition ([8]; at 0.5 µM): -15.7% (inactive) | inhibition [8, 35]: -10.8% | inhibition [8, 36]: -19.7% | inhibition ([9]; at 0.5 µM): -12.8% (inactive) | inhibition [9, 25]: -18% | inhibition [9, 26]: 18.1% | inhibition ([10]; at 0.5 µM): -5.02% (inactive) | inhibition [10, 37]: -1.67% | inhibition [10, 38]: 10.3% | inhibition [10, 39]: -5.74% | inhibition [10, 40]: 15.8% | inhibition [11, 41]: 9.28% | inhibition ([11]; at 0.5 µM): -9.72% (inactive) | inhibition [11, 42]: 10.7% | inhibition [12]: -2.78% (inactive) | inhibition [12, 43]: -4.24% | inhibition [12, 44]: 6.45% | inhibition ([13]; at 0.5 µM): -9.21% (inactive) | inhibition [13, 45]: -6.21% | inhibition ([13]; cisplatin combination, at 5 µM): -20.8% | inhibition [13, 46]: -10.7% | inhibition ([13]; single agent, at 5 µM): -6.16% | inhibition ([14]; at 0.5 µM): -8.4% (inactive) | inhibition ([14]; cisplatin combo, at 5 µM): -0.639%
